Records with an inconclusive call do not appear. Active and inactive are the calls of the source. Calls follow the shape of the dose curve; as a rule, active = well fitted inhibition curve with a large enough effect; inconclusive = small, poorly fitted or top-dose-only effect; inactive = no such curve, though single readings can be large or run the other way.
The compounds below were run against Retinaldehyde dehydrogenase 3 (Homo sapiens) (UniProt P47895) (assay: qHTS for Inhibitors of the Aldehyde Dehydrogenase Family (ALDH1A3) Primary screen (AID 2061315;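 also: plate controls were DMSO vehicle for no effect and reference inhibitor for full effect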)). Conditions: ALDH inhibition qHTS; series mostly up to 56 µM; activity change, negative = inhibition: at the top concentration.

How did the “activity change, negative = inhibition” value turn out when `O=C1C[C@@]2(C(=O)N1)C(=O)N(Cc1ccc(Br)cc1F)C(=O)c1cccn12` was run?
The value was 5.11% (inactive).

How did the “activity change, negative = inhibition” value turn out when `CN(C)C/C=C/C(=O)Nc1ccc(C(=O)Nc2cccc(Nc3ncc(Cl)c(-c4c[nH]c5ccccc45)n3)c2)cc1` was run?
The value was -23.1% (inactive).

`Nc1ccn(C2CO[C@H](CO)O2)c(=O)n1` (stereo not given in full) was tested. Which “activity change, negative = inhibition” value did it give?
Its value is -1.67% (inactive).

For `CC(=O)Nc1cccc(-n2c(=O)n(C3CC3)c(=O)c3c(Nc4ccc(I)cc4F)n(C)c(=O)c(C)c32)c1`, which “activity change, negative = inhibition” value is on record?
Its value is -7.06% (inactive).

How did the “activity change, negative = inhibition” value turn out when `O=C(OCC1OC(Oc2ccc(O)cc2COC(=O)C2(O)C(O)CCC(=O)C2OC(=O)C2C=CCC2)C(OC(=O)C2C=CCC2)C(O)C1O)C1C=CCC1` (stereo not given) was run?
The value was 7.35% [at 16.9 µM] (inactive).

With `COc1cc(O)cc(C)c1C(=O)OC1C(CO)OC(n2ccc(=O)[nH]c2=O)C1OC(C)=O` (stereo not given) as the compound, how does the “activity change, negative = inhibition” value read?
The value was -1.51% [at 28 µM] (inactive).

`COc1c(OCCCN2CCOCC2)ccc2c3n(c(=NC(=O)c4cnc(N)nc4)nc12)CCN3` was tested. Which activity change, negative = inhibition did it give?
The activity change, negative = inhibition was 13.9% [at 11.2 µM] (inactive).

How did the “activity change, negative = inhibition” value turn out when `CC(C)n1nc(-c2ccc3oc(N)nc3c2)c2c(N)ncnc21` was run?
The value was -0.332% (inactive).

How did the “activity change, negative = inhibition” value turn out when `CC12CCC3c4ccc(O)cc4CCC3C1CC(OC1OC(C(=O)O)C(O)C(O)C1O)C2O` (stereo not given) was run?
The value was -0.0803% (inactive).

`CO[C@@H](C)Cn1c(=O)n(C)c2cnc3ccc(-c4cncc(C(C)(C)O)c4)cc3c21` was tested. Which “activity change, negative = inhibition” value did it give?
Its value is -26.7% (inactive).

Which “activity change, negative = inhibition” value does the source give for `Cc1nc(NC(=O)N2CCC[C@H]2C(N)=O)sc1-c1ccnc(C(C)(C)C(F)(F)F)c1` here?
The value was -7.1% (inactive).

How did the Potency turn out when `C[C@@H](Oc1cc(-c2cnn(C3CCNCC3)c2)cnc1N)c1c(Cl)ccc(F)c1Cl` was run?
Its Potency is “inactive”.

Which “activity change, negative = inhibition” value does the source give for `COCCCc1sc(-c2ccccc2)nc1C(=O)Nc1ccccc1-c1nc2cc(CN3CCCC3)cnc2s1` here?
The value was -19.6% [at 28 µM] (inactive).

Which “activity change, negative = inhibition” value does the source give for `CC1C2=CC(=O)OC2(O)CC2C1CCC1C(C)(C)CCC(O)C21C` (stereo not given) here?
Its value is -3.46% (inactive).

How did the “activity change, negative = inhibition” value turn out when `C=C1C2(CCC(=O)OC2(C)C)CC(OC(=O)/C(C)=C/C)C2(C)C13OC14C(=O)OC(C)(C(=O)C12C(=O)OC4C)C3OC(C)=O` (stereo not given) was run?
The value was 9.42% [at 16.9 µM] (inactive).

Which “activity change, negative = inhibition” value does the source give for `CC1=CC(=O)[C@]2(O[C@@H]3O[C@@H](C)[C@H](O)[C@@H](O)[C@H]3OC(=O)/C=C/c3ccccc3)C=CO[C@@H](O[C@@H]3O[C@H](CO)[C@@H](O)[C@H](O)[C@H]3O)[C@H]12` here?
The value was -14.3% [at 16.9 µM] (inactive).

How did the “activity change, negative = inhibition” value turn out when `O=C(NOCC1CC1)c1ccc(F)c(F)c1Nc1ccc(I)cc1Cl` was run?
Its value is -2.02% (inactive).

With `Cc1nc(NC(=O)N2CCCC2C(N)=O)sc1-c1ccnc(C(C)(C)C(F)(F)F)c1` (stereo not given) as the compound, how does the “activity change, negative = inhibition” value read?
The value was -1.58% (inactive).

For `CC(C)(C)c1nc(-c2cccc(NS(=O)(=O)c3c(F)cccc3F)c2F)c(-c2ccnc(N)n2)s1`, which “activity change, negative = inhibition” value is on record?
Its value is 5.23% (inactive).

For `CC(=O)c1c(O)cc(O[C@@H]2O[C@H](CO)[C@@H](O)[C@H](O)[C@H]2O)cc1O`, which “activity change, negative = inhibition” value is on record?
The value was -14.4% (inactive).

`Cc1ncc(NC(=O)c2ccc(CN3CCN(C)CC3)c(C(F)(F)F)c2)cc1Nc1nccc(-c2cccnc2)n1` was tested. Which “activity change, negative = inhibition” value did it give?
The value was -9.31% (inactive).

`COC(=O)Nc1ccc(-c2nc(N3CCOCC3)c3cnn(C4CCN(Cc5cccnc5)CC4)c3n2)cc1` was tested. Which “activity change, negative = inhibition” value did it give?
Its value is 1.34% (inactive).

With `NC1(Cc2ccc(Cl)cc2)CCN(c2ncnc3[nH]ccc23)CC1` as the compound, how does the “activity change, negative = inhibition” value read?
Its value is 14.4% (inactive).

How did the “activity change, negative = inhibition” value turn out when `C[N+]1(C)[C@@H]2CC[C@H]1CC(OC(=O)C(O)c1ccccc1)C2` (stereo not given in full) was run?
Its value is -5.46% (inactive).

With `Cn1cnc2c(F)c(Nc3ccc(Br)cc3Cl)c(C(=O)NOCCO)cc21` as the compound, how does the “activity change, negative = inhibition” value read?
Its value is 5.51% (inactive).

`COc1ccc(C2(O)CCC(N3CC[C@@H](NC(=O)CNC(=O)c4cccc(C(F)(F)F)c4)C3)CC2)cn1` (stereo not given in full) was tested. Which “activity change, negative = inhibition” value did it give?
The value was -21.7% (inactive).

How did the “activity change, negative = inhibition” value turn out when `Cn1nc(C(C)(C)C)cc1C(=O)N[C@@H](Cc1cccc(Cl)c1)C(=O)NCC#N` was run?
Its value is 6.27% (inactive).

For `CC(=O)OC[C@]1(O)[C@H]2[C@H](OC(=O)CC(C)C)OC=C(CO[C@@H]3O[C@H](CO)[C@@H](O)[C@H](O)[C@H]3O)[C@H]2C[C@@H]1O`, which “activity change, negative = inhibition” value is on record?
Its value is -8.72% [at 28 µM] (inactive).

`C=C1CC23CC(=O)C4C(CO)(CO)CCCC4(C)C2CCC1C3` (stereo not given) was tested. Which “activity change, negative = inhibition” value did it give?
Its value is 9.49% (inactive).

For `CCCOc1ccc(CCc2nc3cc(-c4c(C)noc4C)ccc3n2CCN2CCOCC2)cc1`, which “activity change, negative = inhibition” value is on record?
The value was -5.05% (inactive).

Which “activity change, negative = inhibition” value does the source give for `c1cncc(CN2CCC(n3ncc4c(N5CCOCC5)nc(-c5ccc6[nH]ccc6c5)nc43)CC2)c1` here?
The value was -5.87% (inactive).

With `CC(C)=CCC[C@@](C)(O)[C@H]1CC[C@]2(C)[C@@H]1[C@H](O)CC1[C@@]3(C)CC[C@H](O[C@@H]4O[C@H](CO)[C@@H](O)[C@H](O)[C@H]4O[C@@H]4O[C@H](CO)[C@@H](O)[C@H](O)[C@H]4O)C(C)(C)[C@@H]3CC[C@]12C` (stereo not given in full) as the compound, how does the “activity change, negative = inhibition” value read?
Its value is 6.72% [at 16.9 µM] (inactive).

For `Cn1cc(-c2[nH]c3cc(NC(=O)[C@H](N)C4CCCCC4)cc4c3c2C=NNC4=O)cn1`, which “activity change, negative = inhibition” value is on record?
The value was 13.7% (inactive).

How did the “activity change, negative = inhibition” value turn out when `C[C@H](O)[C@H](O)[C@H]1CNc2nc(N)[nH]c(=O)c2N1` was run?
The value was -9.34% (inactive).

With `Cc1cccc(S(=O)(=O)N2CCC[C@@H]2CCN2CCC(C)CC2)c1` as the compound, how does the “activity change, negative = inhibition” value read?
The value was 2.72% (inactive).

How did the “activity change, negative = inhibition” value turn out when `CC(C)C1CCC(CO)=CC1/C=C(\CO)C(=O)OCC1(O)CCC(C(C)C)C2C=C(C(=O)O)COC(=O)C21` (stereo not given) was run?
The value was -7.3% [at 28 µM] (inactive).

How did the “activity change, negative = inhibition” value turn out when `CCC(O)C(C)C1CCC(C(C)C(=O)O)O1` (stereo not given) was run?
Its value is 0.271% (inactive).

`COc1ccc(F)c(F)c1C(=O)c1cnc(NC2CCN(S(C)(=O)=O)CC2)nc1N` was tested. Which “activity change, negative = inhibition” value did it give?
Its value is 9.12% (inactive).

For `CCn1nnc2c(N3CCOCC3)nc(-c3ccc(NC(=O)Nc4ccc(C(=O)N5CCN(C)CC5)cc4)cc3)nc21`, which “activity change, negative = inhibition” value is on record?
Its value is -2.94% (inactive).

With `CC(=O)NC(C)c1ccc(Oc2ccc(OC(C)C)cc2)cc1` (stereo not given) as the compound, how does the “activity change, negative = inhibition” value read?
The value was 1.15% [at 114 µM] (inactive).

Reference: PubChem BioAssay (NCATS)
